Here are results for one sequence from publication PMC7862700, “An all-to-all approach to the identification of sequence-specific readers for epigenetic DNA modifications on cytosine”.

Assay in all cases: DAPPL (digital affinity profiling via proximity ligation, sequencing); 10 mM Tris-HCl pH 7.5, 50 mM NaCl, 1 mM DTT, 4% glycerol, room temperature, 30 min; GST-TFs on glutathione beads, 16-mer random dsDNA library, 0.1% formaldehyde crosslink after washing; high values mean tight binding
For one assay, the target named is T1, FLI1 (Homo sapiens, UniProt Q01543 1-452).
T1 sequence: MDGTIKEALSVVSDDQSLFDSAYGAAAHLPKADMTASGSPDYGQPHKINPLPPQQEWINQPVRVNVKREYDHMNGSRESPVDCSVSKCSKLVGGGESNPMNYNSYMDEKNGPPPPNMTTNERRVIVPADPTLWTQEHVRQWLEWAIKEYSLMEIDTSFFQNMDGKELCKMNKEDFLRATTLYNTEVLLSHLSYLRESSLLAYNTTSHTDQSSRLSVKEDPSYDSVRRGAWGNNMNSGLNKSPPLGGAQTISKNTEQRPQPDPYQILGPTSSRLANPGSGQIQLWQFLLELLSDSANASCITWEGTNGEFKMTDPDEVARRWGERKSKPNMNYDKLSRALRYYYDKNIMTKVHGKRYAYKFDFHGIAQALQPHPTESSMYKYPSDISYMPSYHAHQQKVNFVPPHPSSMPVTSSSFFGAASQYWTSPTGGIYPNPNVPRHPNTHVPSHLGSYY
Conditions: protein: recombinant; tags: N-terminal GST; dsDNA, one strand shown. In a few lines:
(§1)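 The binding signal reported is, for every hexamer, its read frequency for a factor over its read frequency for the tag-only sample. Reads came from pools of yeast-expressed, GST-fused human transcription factors on glutathione beads, barcoded with DNA and mixed with that sample, which were incubated with 200 nmole of a random double-stranded 16-mer DNA library in Tris/NaCl/DTT/glycerol buffer at room temperature for 30 min. After washing, the pools were crosslinked with 0.1% formaldehyde, proximity-ligated with BsaI/T4 ligase for 1 h at 37 °C, PCR-amplified and sequenced on an Illumina NextSeq500.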

Another assay addresses T2, ELK1 (Homo sapiens, UniProt P19419 1-428).
T2 sequence: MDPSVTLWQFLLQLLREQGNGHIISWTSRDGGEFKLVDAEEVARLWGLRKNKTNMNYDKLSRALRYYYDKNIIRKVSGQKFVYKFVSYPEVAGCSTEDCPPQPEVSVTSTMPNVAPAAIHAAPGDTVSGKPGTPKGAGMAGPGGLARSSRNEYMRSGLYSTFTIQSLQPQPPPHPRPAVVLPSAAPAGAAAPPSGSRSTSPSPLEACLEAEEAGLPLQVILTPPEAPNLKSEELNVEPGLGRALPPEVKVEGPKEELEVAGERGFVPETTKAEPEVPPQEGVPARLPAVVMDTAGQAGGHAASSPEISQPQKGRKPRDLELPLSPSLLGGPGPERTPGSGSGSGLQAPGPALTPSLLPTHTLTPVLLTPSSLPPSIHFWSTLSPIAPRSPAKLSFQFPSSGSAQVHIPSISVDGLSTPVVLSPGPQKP
The conditions noted are these: protein: recombinant; tags: N-terminal GST; dsDNA, one strand shown. In outline: as §1

The target of another assay is T3, GABPA (Homo sapiens, UniProt Q06546 1-454).
T3 sequence: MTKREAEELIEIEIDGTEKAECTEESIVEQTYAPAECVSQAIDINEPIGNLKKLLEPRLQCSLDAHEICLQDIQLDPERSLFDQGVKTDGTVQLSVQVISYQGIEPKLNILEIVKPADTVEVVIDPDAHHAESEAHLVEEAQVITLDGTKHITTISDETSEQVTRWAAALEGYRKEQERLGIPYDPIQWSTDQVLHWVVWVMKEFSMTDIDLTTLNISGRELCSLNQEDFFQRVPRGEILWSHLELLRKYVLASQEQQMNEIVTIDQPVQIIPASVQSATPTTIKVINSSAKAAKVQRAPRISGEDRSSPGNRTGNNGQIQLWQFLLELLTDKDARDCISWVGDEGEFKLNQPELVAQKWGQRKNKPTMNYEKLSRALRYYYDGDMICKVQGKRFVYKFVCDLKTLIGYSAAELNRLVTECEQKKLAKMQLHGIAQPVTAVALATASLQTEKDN
Conditions: protein: recombinant; tags: N-terminal GST; dsDNA, one strand shown. In outline:
as §1

Another assay has as its target T4, ERG (Homo sapiens, UniProt P11308 1-479).
T4 sequence: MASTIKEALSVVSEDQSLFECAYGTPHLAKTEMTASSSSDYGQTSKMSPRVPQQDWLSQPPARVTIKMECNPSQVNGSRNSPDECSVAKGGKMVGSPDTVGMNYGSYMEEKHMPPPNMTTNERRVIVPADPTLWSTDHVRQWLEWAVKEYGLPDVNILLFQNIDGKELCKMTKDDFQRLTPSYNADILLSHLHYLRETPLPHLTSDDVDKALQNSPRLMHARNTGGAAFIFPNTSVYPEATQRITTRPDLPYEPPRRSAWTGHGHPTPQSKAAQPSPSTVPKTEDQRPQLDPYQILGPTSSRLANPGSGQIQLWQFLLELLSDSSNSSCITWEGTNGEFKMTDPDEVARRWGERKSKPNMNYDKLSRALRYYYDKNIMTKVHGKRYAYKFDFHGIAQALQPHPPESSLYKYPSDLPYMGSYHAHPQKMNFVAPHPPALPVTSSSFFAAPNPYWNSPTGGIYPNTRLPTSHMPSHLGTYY
Conditions: protein: recombinant; tags: N-terminal GST; dsDNA, one strand shown. In outline: as §1

The target of another assay is ELF1 (Homo sapiens, UniProt P32519 1-619). The conditions noted are these: protein: recombinant; tags: N-terminal GST; dsDNA, one strand shown. In a few lines:
as §1

A further assay concerns the target T5, EHF (Homo sapiens, UniProt Q9NZC4 1-300).
T5 sequence: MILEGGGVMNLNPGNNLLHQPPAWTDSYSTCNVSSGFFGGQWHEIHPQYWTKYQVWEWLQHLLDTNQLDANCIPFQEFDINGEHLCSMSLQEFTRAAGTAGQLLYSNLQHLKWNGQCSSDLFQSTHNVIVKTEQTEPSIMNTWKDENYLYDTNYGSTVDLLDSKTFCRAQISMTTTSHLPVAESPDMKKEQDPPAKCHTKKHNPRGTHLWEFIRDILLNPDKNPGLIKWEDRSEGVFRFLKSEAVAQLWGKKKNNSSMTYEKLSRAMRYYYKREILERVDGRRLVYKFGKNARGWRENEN
The conditions noted are these: protein: recombinant; tags: N-terminal GST; dsDNA, one strand shown. In a few lines: as §1

The next assay concerns the target SPIB (Homo sapiens, UniProt Q01892 1-262). Conditions: protein: recombinant; tags: N-terminal GST; dsDNA, one strand shown. In outline: as §1
The next assay deals with T6, FEV (Homo sapiens, UniProt Q99581 1-238).
T6 sequence: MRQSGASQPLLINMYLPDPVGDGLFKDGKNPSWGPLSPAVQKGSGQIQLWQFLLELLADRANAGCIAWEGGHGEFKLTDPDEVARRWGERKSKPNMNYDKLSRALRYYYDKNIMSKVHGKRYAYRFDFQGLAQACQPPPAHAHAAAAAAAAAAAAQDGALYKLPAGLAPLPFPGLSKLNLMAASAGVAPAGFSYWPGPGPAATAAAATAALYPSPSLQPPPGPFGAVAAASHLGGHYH
The conditions noted are these: protein: recombinant; tags: N-terminal GST; dsDNA, one strand shown. In a few lines: as §1

A further assay addresses ETV5 (Homo sapiens, UniProt P41161 1-510). Conditions: protein: recombinant; tags: N-terminal GST; dsDNA, one strand shown. In a few lines:
as §1

The target in a further assay is HSF1 (Homo sapiens, UniProt Q00613 1-529). Conditions: protein: recombinant; tags: N-terminal GST; chain copies: 3; dsDNA, one strand shown. In outline: as §1
Chain of HSF1 (Q00613 whole entry): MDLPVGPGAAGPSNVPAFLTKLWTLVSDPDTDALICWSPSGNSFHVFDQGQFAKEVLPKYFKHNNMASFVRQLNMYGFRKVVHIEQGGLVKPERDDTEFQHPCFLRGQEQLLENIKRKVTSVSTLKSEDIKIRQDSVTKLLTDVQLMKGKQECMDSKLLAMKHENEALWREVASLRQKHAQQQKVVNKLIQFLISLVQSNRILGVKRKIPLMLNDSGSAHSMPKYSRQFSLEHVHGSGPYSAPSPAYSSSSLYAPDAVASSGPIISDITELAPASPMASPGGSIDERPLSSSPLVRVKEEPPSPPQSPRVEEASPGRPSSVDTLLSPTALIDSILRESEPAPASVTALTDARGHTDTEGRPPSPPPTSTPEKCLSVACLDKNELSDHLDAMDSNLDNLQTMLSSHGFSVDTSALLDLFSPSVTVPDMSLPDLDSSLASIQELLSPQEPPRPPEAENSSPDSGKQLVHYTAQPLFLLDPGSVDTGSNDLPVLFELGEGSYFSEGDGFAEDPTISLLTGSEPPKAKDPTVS
In the next assay the target is T7, SPIC (Homo sapiens, UniProt Q8N5J4 1-248).
T7 sequence: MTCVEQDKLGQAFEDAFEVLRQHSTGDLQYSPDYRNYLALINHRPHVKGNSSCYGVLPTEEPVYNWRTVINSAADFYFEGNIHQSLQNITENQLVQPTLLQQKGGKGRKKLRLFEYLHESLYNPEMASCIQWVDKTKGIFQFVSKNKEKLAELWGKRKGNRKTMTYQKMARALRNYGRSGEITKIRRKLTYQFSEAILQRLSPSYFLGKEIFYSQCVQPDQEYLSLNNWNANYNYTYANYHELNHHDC
The conditions noted are these: protein: recombinant; tags: N-terminal GST; dsDNA, one strand shown. In outline:
as §1

The target of a further assay is ELF4 (Homo sapiens, UniProt Q99607 1-663). Conditions: protein: recombinant; tags: N-terminal GST; dsDNA, one strand shown. In outline: as §1
Chain of ELF4 (Q99607 whole entry): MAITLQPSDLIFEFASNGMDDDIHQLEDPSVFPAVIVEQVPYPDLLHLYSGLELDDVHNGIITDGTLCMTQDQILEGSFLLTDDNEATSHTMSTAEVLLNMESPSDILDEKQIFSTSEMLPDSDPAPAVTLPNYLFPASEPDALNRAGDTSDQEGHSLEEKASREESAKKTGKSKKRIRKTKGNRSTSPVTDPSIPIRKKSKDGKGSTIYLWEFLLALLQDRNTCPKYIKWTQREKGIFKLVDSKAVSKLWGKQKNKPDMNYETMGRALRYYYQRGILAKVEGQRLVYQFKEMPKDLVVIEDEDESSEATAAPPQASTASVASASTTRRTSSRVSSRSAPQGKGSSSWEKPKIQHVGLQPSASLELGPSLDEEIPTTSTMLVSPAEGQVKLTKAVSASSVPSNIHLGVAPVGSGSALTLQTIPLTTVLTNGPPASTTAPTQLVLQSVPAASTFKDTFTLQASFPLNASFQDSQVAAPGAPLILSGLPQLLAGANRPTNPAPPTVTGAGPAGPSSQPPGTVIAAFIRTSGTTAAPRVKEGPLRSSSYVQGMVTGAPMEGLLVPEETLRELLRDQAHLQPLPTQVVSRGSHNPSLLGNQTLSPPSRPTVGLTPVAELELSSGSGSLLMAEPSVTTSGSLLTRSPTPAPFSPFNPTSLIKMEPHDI
The next assay has as its target T8, ELK4 (Homo sapiens, UniProt P28324-2 1-405).
T8 sequence: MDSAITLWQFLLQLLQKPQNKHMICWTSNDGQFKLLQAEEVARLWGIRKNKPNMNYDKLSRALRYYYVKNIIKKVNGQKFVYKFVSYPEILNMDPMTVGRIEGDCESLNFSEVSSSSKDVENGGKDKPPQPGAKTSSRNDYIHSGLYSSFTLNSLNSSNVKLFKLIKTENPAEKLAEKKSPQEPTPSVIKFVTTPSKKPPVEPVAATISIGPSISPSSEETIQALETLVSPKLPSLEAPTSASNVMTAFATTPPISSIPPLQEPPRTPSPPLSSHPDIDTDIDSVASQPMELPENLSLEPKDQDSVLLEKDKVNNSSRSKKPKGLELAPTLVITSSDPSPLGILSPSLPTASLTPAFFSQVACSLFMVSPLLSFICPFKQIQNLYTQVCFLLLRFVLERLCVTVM
Conditions: protein: recombinant; tags: N-terminal GST; dsDNA, one strand shown. In outline:
as §1

The next assay addresses T9, ETV2 (Homo sapiens, UniProt O00321 1-342).
T9 sequence: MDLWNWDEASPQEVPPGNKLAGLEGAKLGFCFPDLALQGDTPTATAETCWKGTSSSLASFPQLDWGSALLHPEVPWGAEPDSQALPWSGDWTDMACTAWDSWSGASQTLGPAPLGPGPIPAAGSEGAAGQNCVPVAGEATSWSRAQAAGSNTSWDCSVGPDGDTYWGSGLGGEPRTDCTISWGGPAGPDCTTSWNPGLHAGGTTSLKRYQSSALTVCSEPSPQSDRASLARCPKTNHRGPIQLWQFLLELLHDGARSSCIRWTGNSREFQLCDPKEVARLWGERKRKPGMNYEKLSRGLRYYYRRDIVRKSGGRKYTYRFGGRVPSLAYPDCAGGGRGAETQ
The conditions noted are these: protein: recombinant; tags: N-terminal GST; dsDNA, one strand shown. In a few lines: as §1

The target in the next assay is T10, ELF3 (Homo sapiens, UniProt P78545 1-371).
T10 sequence: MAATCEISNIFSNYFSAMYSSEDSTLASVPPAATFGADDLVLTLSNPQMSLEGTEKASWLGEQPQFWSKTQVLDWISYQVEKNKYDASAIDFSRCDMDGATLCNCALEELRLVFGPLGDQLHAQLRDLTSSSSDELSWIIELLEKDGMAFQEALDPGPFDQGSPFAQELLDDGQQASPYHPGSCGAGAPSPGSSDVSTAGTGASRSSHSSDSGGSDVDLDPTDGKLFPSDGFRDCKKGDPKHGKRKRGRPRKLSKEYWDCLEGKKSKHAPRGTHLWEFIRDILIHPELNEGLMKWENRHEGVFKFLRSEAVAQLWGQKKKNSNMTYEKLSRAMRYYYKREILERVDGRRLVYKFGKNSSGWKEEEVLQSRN
Conditions: protein: recombinant; tags: N-terminal GST; dsDNA, one strand shown. In a few lines: as §1

The next assay addresses ETV1 (Homo sapiens, UniProt P50549 1-477). Conditions: protein: recombinant; tags: N-terminal GST; dsDNA, one strand shown. In a few lines: as §1

Chain of SPIB (Q01892 whole entry): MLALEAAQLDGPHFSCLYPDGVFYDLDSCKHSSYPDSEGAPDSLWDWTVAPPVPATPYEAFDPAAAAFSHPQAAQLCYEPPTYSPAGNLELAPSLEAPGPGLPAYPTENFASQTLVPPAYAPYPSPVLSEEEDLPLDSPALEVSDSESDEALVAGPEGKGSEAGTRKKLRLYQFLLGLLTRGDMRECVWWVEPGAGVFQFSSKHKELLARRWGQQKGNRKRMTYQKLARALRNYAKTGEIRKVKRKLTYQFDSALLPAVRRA
Chain of ETV1 (P50549 whole entry): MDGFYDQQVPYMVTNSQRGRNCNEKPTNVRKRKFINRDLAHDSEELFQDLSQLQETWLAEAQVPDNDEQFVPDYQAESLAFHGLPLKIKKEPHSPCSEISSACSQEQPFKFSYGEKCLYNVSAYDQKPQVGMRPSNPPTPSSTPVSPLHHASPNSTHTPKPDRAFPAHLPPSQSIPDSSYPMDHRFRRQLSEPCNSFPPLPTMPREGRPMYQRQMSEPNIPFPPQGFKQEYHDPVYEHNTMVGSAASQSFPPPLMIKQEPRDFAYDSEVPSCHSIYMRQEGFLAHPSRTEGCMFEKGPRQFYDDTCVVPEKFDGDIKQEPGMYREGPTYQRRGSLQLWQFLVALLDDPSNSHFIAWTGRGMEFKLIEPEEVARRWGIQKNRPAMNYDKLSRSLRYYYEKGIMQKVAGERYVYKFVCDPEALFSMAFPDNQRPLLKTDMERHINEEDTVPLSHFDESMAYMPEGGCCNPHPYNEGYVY
Chain of ELF1 (P32519 whole entry): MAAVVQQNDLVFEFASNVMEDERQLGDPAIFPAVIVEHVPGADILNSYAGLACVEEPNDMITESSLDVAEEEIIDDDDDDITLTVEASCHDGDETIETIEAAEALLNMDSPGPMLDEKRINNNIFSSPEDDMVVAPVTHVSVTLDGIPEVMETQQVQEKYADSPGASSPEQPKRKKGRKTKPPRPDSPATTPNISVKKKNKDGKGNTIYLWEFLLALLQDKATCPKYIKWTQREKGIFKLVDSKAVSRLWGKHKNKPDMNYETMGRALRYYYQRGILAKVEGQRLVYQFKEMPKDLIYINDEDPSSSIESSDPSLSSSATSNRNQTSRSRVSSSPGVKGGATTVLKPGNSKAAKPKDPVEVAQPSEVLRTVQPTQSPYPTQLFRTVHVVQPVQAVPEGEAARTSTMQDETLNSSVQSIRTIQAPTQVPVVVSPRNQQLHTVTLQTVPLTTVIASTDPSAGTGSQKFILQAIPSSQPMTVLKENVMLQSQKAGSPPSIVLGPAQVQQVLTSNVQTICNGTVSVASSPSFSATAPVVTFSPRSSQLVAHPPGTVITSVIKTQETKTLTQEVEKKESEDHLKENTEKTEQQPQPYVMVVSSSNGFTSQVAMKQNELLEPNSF
Chain of ETV5 (P41161 whole entry): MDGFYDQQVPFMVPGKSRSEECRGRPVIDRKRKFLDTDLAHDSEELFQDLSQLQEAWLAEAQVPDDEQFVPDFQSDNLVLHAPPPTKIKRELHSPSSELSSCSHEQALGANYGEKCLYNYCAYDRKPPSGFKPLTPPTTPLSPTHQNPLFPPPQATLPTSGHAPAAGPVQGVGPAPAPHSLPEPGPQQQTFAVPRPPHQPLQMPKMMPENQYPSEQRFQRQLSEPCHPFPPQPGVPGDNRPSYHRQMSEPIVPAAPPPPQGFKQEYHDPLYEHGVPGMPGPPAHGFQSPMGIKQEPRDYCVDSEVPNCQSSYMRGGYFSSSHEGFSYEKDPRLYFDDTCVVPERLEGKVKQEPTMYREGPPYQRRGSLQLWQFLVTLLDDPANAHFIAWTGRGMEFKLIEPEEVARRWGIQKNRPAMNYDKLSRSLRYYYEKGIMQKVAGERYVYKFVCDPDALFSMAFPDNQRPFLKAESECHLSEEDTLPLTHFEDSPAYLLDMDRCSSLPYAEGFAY

Regarding AAGCAA, the binding signal with FLI1 was 1.03 fold enrichment (6-mer frequency, TF over GST control); with ELK1, 1.08 fold enrichment (6-mer frequency, TF over GST control); in the assay with GABPA, 1.07 fold enrichment (6-mer frequency, TF over GST control); in the assay with ERG, 1.02 fold enrichment (6-mer frequency, TF over GST control); in the assay with ELF1, 1.06 fold enrichment (6-mer frequency, TF over GST control); with EHF it was 1.02 fold enrichment (6-mer frequency, TF over GST control). The binding signal in the assay with SPIB is 1.02 fold enrichment (6-mer frequency, TF over GST control); with FEV, 1.05 fold enrichment (6-mer frequency, TF over GST control); in the assay with ETV5, 1.11 fold enrichment (6-mer frequency, TF over GST control); with HSF1, 1.04 fold enrichment (6-mer frequency, TF over GST control); in the assay with SPIC it was 1.03 fold enrichment (6-mer frequency, TF over GST control); in the assay with ELF4, 1.06 fold enrichment (6-mer frequency, TF over GST control). In addition, the binding signal was 1.08 fold enrichment (6-mer frequency, TF over GST control) with ELK4; 1.01 fold enrichment (6-mer frequency, TF over GST control) with ETV2; 1.09 fold enrichment (6-mer frequency, TF over GST control) in the assay with ELF3; 1.08 fold enrichment (6-mer frequency, TF over GST control) with ETV1.
